The results in this text go back to PubChem BioAssay.

Inconclusive results are not listed. The source made the active and inactive calls.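 How the source made its calls, unless noted: active means normalized viability below 100% at a tested concentration; inactive means the rest.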

Test [1] in a line: growth inhibition of DIPG glioma cells, dose response, cell-based, SU-DIPG-XVII, MIPE5.0, CellTiter-Glo, qHTS (AID 1347060; cut-off not given, nearly all actives have AC50 up to about 26 µM;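 on AC50: cells exposed to compound for 48 hours before viability readout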). Conditions: SU-DIPG-XVII viability, CellTiter-Glo ATP luminescence. A general note: Cellular ATP, detected with luciferase, serves as a proxy for viable cell number.
Test [2] in a line: growth inhibition of DIPG glioma cells, dose response, cell-based, SU-DIPG-XIII, MIPE4.0, CellTiter-Glo, qHTS (AID 1347061; cut-off not given, nearly all actives have AC50 up to about 37 µM;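 further: cells exposed to compound for 48 hours before readout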). The settings on record: SU-DIPG-XIII viability, CellTiter-Glo ATP luminescence.
Test [3] in a line: growth inhibition of DIPG glioma cells, dose response, cell-based, SU-DIPG-IV, MIPE4.0, CellTiter-Glo, qHTS (AID 1347063; cut-off not given, nearly all actives have AC50 up to about 30 µM;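 further: compound exposure lasted 48 hours before the viability readout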). Conditions: SU-DIPG-IV viability, CellTiter-Glo ATP luminescence.
A short description of test [4]: viability loss in pontine glioma line – cell-based, SU-DIPG-XXV, MIPE5.0, CellTiter-Glo, qHTS, dose response (AID 1347065; cut-off not given, nearly all actives have AC50 up to about 26 µM;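 further: cells exposed to compound for 48 hours before ATP readout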). The settings on record: CellTiter-Glo ATP luminescence.
Test [5] is described as follows: SU-DIPG-VI glioma cell viability, MIPE4.0 library, CellTiter-Glo luminescence, qHTS (AID 1347066; cut-off not given, nearly all actives have AC50 up to about 30 µM;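 further: cells exposed to compound for 48 hours before readout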). The settings on record: CellTiter-Glo ATP luminescence.
The nature of test [6]: JHH-DIPG-1 glioma cell viability, MIPE5.0 library, CellTiter-Glo luminescence, qHTS (AID 1347067; cut-off not given, nearly all actives have AC50 up to about 26 µM;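 further: cells exposed to compound for 48 hours before readout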). The settings on record: JHH-DIPG-1 glioma viability, CellTiter-Glo ATP luminescence.
Test [7] in a line: sensitizers of A549 cells to miR-34 induction, primary screen, imaging, A549 dox-inducible miR-34, nuclei and caspase counts (AID 1347080;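 active means compounds whose cell count with miR-34 switched on is under 0.7 times the count with it off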). The settings on record: A549 miR-34 inducible, Hoechst nuclei count, 48 h.
Test [8] can be described thus: survival rescue of mitochondrial mutant cells in low glucose, primary screen, MELAS cybrids, Rieske KO mouse fibroblasts, CellTiter-Glo (AID 1508586;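 active means mean z-score across replicates of 1.96 or higher in either the MELAS or the Rieske mutant cell line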;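 further: z relative to plate mean and SD of compound and empty wells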).
The nature of test [9]: ovarian cancer cell viability with rucaparib, profiling panel, oncology-focused library, rucaparib conditional (AID 1508598). Conditions: patient-derived ovarian cancer cells, CellTiter-Glo viability, 144 h, stronger effect = lower value.
The nature of test [10]: SU-DIPG-XXV glioma cell viability, MIPE5.0 library, qHTS (AID 1347068; cut-off not given, nearly all actives have IC50 up to about 30 µM;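 on IC50: cells exposed to compound for 48 hours before viability readout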).
The nature of test [11]: modifiers of HSF1 nuclear foci, imaging, Selleck Cancer Library (AID 1347162; in the data active means plate-normalised HSF1 focus index below about 0.46). The settings on record: human cells, at 10 µM; SSMD: measured here: HSF1 foci SSMD mean; cell count: measured here: cell number; plate-normalised HSF1 focus index: stronger effect = lower value.
Test [12] in a line: growth inhibition of DIPG glioma cells, dose response, cell-based, SU-DIPG-XIII, MIPE5.0, CellTiter-Glo, qHTS (AID 1347064; cut-off not given, nearly all actives have AC50 up to about 23 µM;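 on AC50: cells exposed to compound for 48 hours before the viability read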). The settings on record: SU-DIPG-XIII viability, CellTiter-Glo ATP luminescence.
[13] abbreviates: stronger effect = lower value, cell number ratio, induced over uninduced.
Setting [14] is: measured here: relative caspase fold change +Dox/-Dox.
Where [15] appears, read: measured here: total cells with miR-34 induction, stronger effect = lower value.
Setting [16] is: measured here: total cells without miR-34 induction.
Where [17] appears, read: MELAS cybrid survival, CellTiter-Glo 48 h, stronger effect = higher value.
Setting [18] is: Rieske KO mouse fibroblast survival, CellTiter-Glo 72 h.

Consider `Nc1cccc2c1C(=O)N(C1CCC(=O)NC1=O)C2=O` (configuration not stated), for which the outcome in test [1], in [2], in test [3], in [5] and in test [6] was inactive. In addition, the AC50 (in general, the concentration giving half of the maximal activity seen) in [4] is 0.00118 µM (active). In addition, the fold change in test [7] (setting [13]) is 0.865 (inactive); in test [7] (setting [14]) it was 0.842. Further, the cell count in test [7] (setting [15]) is 8200; in test [7] (setting [16]), 9490. For the same molecule, the z-score in test [8] (setting [17]) is 0.05 (inactive); in test [8] (setting [18]), 0.628. Further, the viability (as a rule, a read-out of living cells in per cent, often relative to untreated cells) was 110% (inactive) in [9] (at 0.000305 µM, OCI-C5x cells, with rucaparib 10 µM, 100% = cells with rucaparib alone); 124% (inactive) in test [9] (at 0.000305 µM, OCI-C5x cells, without rucaparib); 110% (inactive) in test [9] (at 0.000305 µM, OCI-P5x cells, with rucaparib 20 µM, 100% = cells with rucaparib alone); 127% (inactive) in test [9] (at 0.000305 µM, OCI-P5x cells, without rucaparib); 109% (inactive) in test [9] (at 0.00122 µM, OCI-C5x cells, with rucaparib 10 µM, 100% = cells with rucaparib alone); 124% (inactive) in [9] (at 0.00122 µM, OCI-C5x cells, without rucaparib). The viability is 107% (inactive) in test [9] (at 0.00122 µM, OCI-P5x cells, with rucaparib 20 µM, 100% = cells with rucaparib alone); 125% (inactive) in test [9] (at 0.00122 µM, OCI-P5x cells, without rucaparib); 112% (inactive) in test [9] (at 0.00488 µM, OCI-C5x cells, with rucaparib 10 µM, 100% = cells with rucaparib alone); 121% (inactive) in [9] (at 0.00488 µM, OCI-C5x cells, without rucaparib); 102% (inactive) in [9] (at 0.00488 µM, OCI-P5x cells, with rucaparib 20 µM, 100% = cells with rucaparib alone); 118% (inactive) in [9] (at 0.00488 µM, OCI-P5x cells, without rucaparib). For the same molecule, the viability is 115% (inactive) in [9] (at 0.0195 µM, OCI-C5x cells, with rucaparib 10 µM, 100% = cells with rucaparib alone); 125% (inactive) in test [9] (at 0.0195 µM, OCI-C5x cells, without rucaparib); 105% (inactive) in [9] (at 0.0195 µM, OCI-P5x cells, with rucaparib 20 µM, 100% = cells with rucaparib alone); 114% (inactive) in test [9] (at 0.0195 µM, OCI-P5x cells, without rucaparib); 117% (inactive) in [9] (at 0.0781 µM, OCI-C5x cells, with rucaparib 10 µM, 100% = cells with rucaparib alone); 112% (inactive) in [9] (at 0.0781 µM, OCI-C5x cells, without rucaparib). For the same molecule, the viability in test [9] (at 0.0781 µM, OCI-P5x cells, with rucaparib 20 µM, 100% = cells with rucaparib alone) is 104% (inactive); in test [9] (at 0.0781 µM, OCI-P5x cells, without rucaparib), 118% (inactive); in test [9] (at 0.313 µM, OCI-C5x cells, with rucaparib 10 µM, 100% = cells with rucaparib alone), 110% (inactive); in test [9] (at 0.313 µM, OCI-C5x cells, without rucaparib) it was 116% (inactive); in test [9] (at 0.313 µM, OCI-P5x cells, with rucaparib 20 µM, 100% = cells with rucaparib alone), 99.9% (active); in test [9] (at 0.313 µM, OCI-P5x cells, without rucaparib), 107% (inactive). In addition, the viability is 118% (inactive) in test [9] (at 1.25 µM, OCI-C5x cells, with rucaparib 10 µM, 100% = cells with rucaparib alone); 117% (inactive) in [9] (at 1.25 µM, OCI-C5x cells, without rucaparib); 88.7% (active) in test [9] (at 1.25 µM, OCI-P5x cells, with rucaparib 20 µM, 100% = cells with rucaparib alone); 97.8% (active) in test [9] (at 1.25 µM, OCI-P5x cells, without rucaparib); 105% (inactive) in test [9] (at 5 µM, OCI-C5x cells, with rucaparib 10 µM, 100% = cells with rucaparib alone); 110% (inactive) in test [9] (at 5 µM, OCI-C5x cells, without rucaparib). For the same molecule, the viability in test [9] (at 5 µM, OCI-P5x cells, with rucaparib 20 µM, 100% = cells with rucaparib alone) was 84.6% (active); in test [9] (at 5 µM, OCI-P5x cells, without rucaparib), 97.3% (active).

As for `CCc1cc(-c2n[nH]c(C)c2-c2ccc3c(c2)OCCO3)c(O)cc1O`, the concentration at half-maximal activity (AC50) was 18.6 µM (active) in [1]; 7.43 µM (active) in test [2]; 2.64 µM (active) in [3]; 16.6 µM (active) in [4]; 20.9 µM (active) in test [6]. In addition, the IC50 – broadly, the concentration at which inhibition is half-maximal – in test [10] was 20.9 µM (active). Moreover, the SSMD in [11] is 1.15. This molecule also had a cell count in test [11] of 5920. The plate-normalised HSF1 focus index in test [11] was 1.07 (inactive).

`Nc1nc(=O)n([C@H]2C[C@H](O)[C@@H](CO)O2)cc1F`: the result in test [1], in [2], in test [3], in test [4], in [5] and in [6] was inactive. The molecule was classed as inactive in test [10].

Take `CO[C@H]1C[C@@H]2CC[C@@H](C)[C@@](O)(O2)C(=O)C(=O)N2CCCC[C@H]2C(=O)O[C@H]([C@H](C)C[C@@H]2CC[C@@H](OP(C)(C)=O)[C@H](OC)C2)CC(=O)[C@H](C)/C=C(\C)[C@@H](O)[C@@H](OC)C(=O)[C@H](C)C[C@H](C)/C=C/C=C/C=C/1C`: the AC50 was 18.6 µM (active) in test [1], 23.5 µM (active) in test [3], 16.6 µM (active) in test [4] and 20.9 µM (active) in test [6]. For the same molecule, the outcome in test [2] was inactive.

Regarding `COc1cc(C(C)C)c2c(c1)S(=O)(=O)N(COc1cc(=O)n3cccc(OCCN4CCCCC4)c3n1)C2=O`, the half-maximal activity concentration (AC50) was 23.5 µM (active) in test [1] and 20.9 µM (active) in test [4]. For the same molecule, the call in test [2] was inactive.

`CC#CCn1c(N2CCC[C@@H](N)C2)nc2c1c(=O)n(Cc1nc(C)c3ccccc3n1)c(=O)n2C`: the molecule was called inactive in test [1], in [2], in [12], in [4], in [5] and in [6]. In addition, the result in test [10] was inactive.

Turning to `NC1=N[C@@]2(c3cc(NC(=O)c4ccc(F)cn4)ccc3F)COC[C@H]2CS1`, the call in test [1], in test [2], in test [4], in test [5], in [6] and in [10] was inactive.

Take `Clc1ccc(C2(c3ccc(-c4cn[nH]c4)cc3)CCNCC2)cc1`: the AC50 is 18.6 µM (active) in [1], 14.8 µM (active) in test [12] and 10.5 µM (active) in test [4]. The result in test [2] and in [5] was inactive. Besides, the fold change in test [7] (setting [13]) was 0.914 (inactive); in test [7] (setting [14]), 1.06. In addition, the cell count came to 2520 in [7] (setting [15]) and 2760 in test [7] (setting [16]). For the same molecule, the z-score in test [8] (setting [17]) is 5.75 (active); in test [8] (setting [18]), -3.02.
